Data published in ChEMBL document CHEMBL3988442, “University of Dundee, Small-Polar-MMV Screening Library” (2021).
The campaign covered roughly 48,000 compounds. About 13,000 (27%) showed an effect of 50% or more. The list shows a part of the results.

Test system: Wolbachia pipientis
Test: Anti-Wolbachia Cell-Based Screen
Type: functional
Design: scale not given: in the data most compounds retested in dose-response had high values
Settings: 5 µM

| Structure (SMILES) | Percent Effect [%] |
| --- | --- |
| CNC(=O)c1nc(CN2CCOC(CCCC(C)C)C2)no1 (stereo not drawn) | 2.803 |
| CC(C)Oc1ccc(C(=O)N2CCC(Nc3cccnn3)CC2)cn1 | 123.7 |
| CCN1CC(C(=O)N2CC(Oc3ccccc3F)C2)CC1=O (stereo not drawn) | -11.41 |
| CC(C)c1nn(C)c(N(C)C)c1CNCC(O)c1ccccc1F (stereo not drawn) | -5.015 |
| CC(C)(C)n1nc(C(=O)NC2CCN(CC(N)=O)CC2)cc1C1CC1 | 128.2 |
| CC(c1ccccc1Cl)N1CCN(C(=O)c2ccc(=O)[nH]c2)CC1 (stereo not drawn) | -13 |
| O=C(NC1CCCC1)c1n[nH]c2c1CNCC2 | -11.08 |
| CNC(=O)c1cccnc1N1CCN(Cc2ccccc2)C(CCO)C1 (stereo not drawn) | -3.747 |
| c1cnn(CC2CCN(c3nc(C4CC4)nc4c3CCNCC4)CC2)c1 | 9.099 |
| COc1cccc(-c2noc(-c3ccc(NCC4CC4)nc3)n2)c1OC | -9.972 |
| CS(=O)(=O)c1ccc(CNC[C@H]2COCc3nc4ccccc4n32)cc1 | -0.06058 |
| OC[C@H]1CN(Cc2c(Cl)cncc2Cl)C[C@H]1CN1CCCCCC1 | -60.78 |
| Cc1n[nH]c(C)c1CN1CC[C@@H]2[C@@H](CCC(=O)N2CCc2c[nH]cn2)C1 | -6.371 |
| CNc1cccc(C2CCCN(C(=O)c3cscn3)C2)n1 (stereo not drawn) | 98.56 |
| CS(=O)(=O)N1C[C@@H](F)[C@@H](OCc2nc3ccccc3o2)C1 | 18.73 |
| CCOC(=O)N1CCC(NC(=O)Nc2cccnc2OCC)CC1 | 102.8 |
| CC(=O)NCc1nnn2c1CN(c1ncccn1)CCC2 | 96.74 |
| Cc1ccc(CN2CCC3(C2)C(=O)N(CC(C)C)c2ccccc23)s1 (stereo not drawn) | 8.577 |
| Cc1csc(CNC(=O)N(C)Cc2cnn(C)c2)n1 | 7.256 |
| CC(C)c1ccc(CS(=O)(=O)Cc2nc(N)nc(N(C)C)n2)cc1 | -6.914 |
| CC(C)c1nc2cc(NC(=O)Cn3ccc(=O)[nH]c3=O)ccc2o1 | -1.465 |
| CCn1cc(Br)c(C(=O)NCc2cnn(C)c2)n1 | 103.9 |
| CNC(=O)C(C)(C)NC(=O)c1cc(COc2cccc(C(C)=O)c2)[nH]n1 | 5.939 |
| Cc1noc([C@@H]2C[C@@H]3CCN(CC4CCOCC4)C[C@H]3O2)n1.O=C(O)C(F)(F)F | 8.264 |
| CCc1cc(=O)[nH]c2nnc(SCC(=O)NC(C)C)n12 | 9.216 |
| O=C(CCC(=O)c1ccccc1)NC1(C(=O)NCC2CC2)CCCC1 | -11.29 |

| Structure (SMILES) | Percent Effect [%] |
| --- | --- |
| CC(=O)N[C@@H]1Cc2ccccc2[C@H]1Nc1ccncn1 | 4.323 |
| Cc1cc(C)nc(Nc2nccnc2C2CCCN(C(CO)CO)C2)n1 (stereo not drawn) | 89.81 |
| COc1cc(CNC(=O)c2csc(Br)c2)ccn1 | 70.51 |
| CCOC(=O)N1[C@@H](c2ccco2)[C@@H](C(=O)NC)C[C@]12CCCCNC2=O | 102 |
| CNc1cncc(C2CCCN2Cc2ccccn2)n1 (stereo not drawn) | -6.614 |
| CCOC(=O)[C@]12CCCN(Cc3nccs3)C[C@H]1CN(CCN(C)C)C2.O=C(O)C(F)(F)F.O=C(O)C(F)(F)F.O=C(O)C(F)(F)F | 8.148 |
| O=C(Nc1ccc(F)cc1F)NC1(CO)CCOCC1 | -12.95 |
| Cc1noc(C)c1CN1CCn2cc(CN3CCCC3)nc2C1.O=C(O)C(F)(F)F.O=C(O)C(F)(F)F | 117.4 |
| COCCCNC(=O)NCc1nc(C)c(C)o1 | 1.858 |
| CNC(=O)c1cc2c(nc1NCC(C)C)CCN(C)CC2.O=C(O)C(F)(F)F.O=C(O)C(F)(F)F | -3.691 |
| CCc1cccc(N2CCC(NC(=O)c3ccc(=O)[nH]n3)CC2)c1 | 3.328 |
| Cc1cccnc1CN1CCN(C(=O)c2cnn(C(C)C)c2)CC1 | 94.71 |
| CCc1ccc(CNC[C@H]2C[C@@H](CO)N(C)[C@H]2c2ccccc2F)o1 | -16.71 |
| CC1CCN(S(=O)(=O)N2CCC(Oc3cnccn3)CC2)CC1 | 109.5 |
| COc1ccccc1CN(Cc1nc(C)no1)C1CC1 | 102.6 |
| COc1ccc(CCN2CCCC(Cn3nc(C)nc3C)C2)cc1 (stereo not drawn) | 9.645 |
| COc1c(C2CCCN2Cc2c(C)noc2C)c(C)nn1C (stereo not drawn) | -0.2322 |
| FC1(F)CCN(c2ccccc2)CC12CCN(c1ncccn1)C2 (stereo not drawn) | 4.725 |
| COCC(=O)N1CC[C@H]2C[C@H](c3nc(C)no3)O[C@@H]2C1 | 4.349 |
| Cc1cc(C(=O)N2CCCC(c3noc(C)n3)C2)[nH]n1 (stereo not drawn) | -10.2 |
| CCC(C)NS(=O)(=O)c1ccc(/C=C\c2onc(C)c2NC(C)=O)cc1 (stereo not drawn) | 102.8 |
| CC(=O)N1CCCN(C(=O)NCCc2ccc(Cl)s2)CC1 | 4.085 |
| Cc1ncsc1C(=O)N1CCCN(Cc2cscn2)CC1 | -2.478 |
| CCN(CC)C(=O)CCCNC(=O)Cc1nc(-c2ccco2)oc1C | -23.46 |
| O=c1c(CN2CCCCCC2)coc(O)c1CN1CCOCC1 | 99.75 |
| Cn1cc(C(=O)N2CCCC2c2ccc3c(c2)OCO3)ccc1=O (stereo not drawn) | 2.509 |

| Structure (SMILES) | Percent Effect [%] |
| --- | --- |
| Cc1cc(C)c(CNC(=O)NCCCNc2ccccn2)c(=O)[nH]1 | 5.95 |
| CC(C)C(=O)Nc1ccc(Oc2ccc3c(c2)OCO3)nc1 | 107.3 |
| COc1cccc(C2CCN2C(=O)c2cc(C(C)C)on2)c1 (stereo not drawn) | 21.92 |
| CCN1CC(=O)c2sc(NC(C)C)nc2C1 | 96.98 |
| Cc1cc(NC(=O)CNC2CCCN(c3cccnn3)C2)on1 (stereo not drawn) | 92.8 |
| CCn1[nH]c(C)c2c(C(F)(F)F)cc(=O)nc1-2 | -15.52 |
| O=C(c1cccnc1)N1CCOC(CCCc2ccccc2)C1 (stereo not drawn) | 4.666 |
| O=C(NCC(O)c1ccsc1)c1sccc1OC(F)F (stereo not drawn) | -10.31 |
| CC1CN(Cc2noc(C3CC3)n2)CCN1Cc1nccn1C (stereo not drawn) | -7.382 |
| Cn1cc(CNc2ccc(CCO)cc2)c(-c2ccncc2)n1 | 4.489 |
| Cc1nc2ncccn2c1C(=O)N1CCc2[nH]cnc2C1 | 16.62 |
| Cn1cc(CCCNC(=O)NC2CCN(CC(F)(F)F)C2=O)cn1 (stereo not drawn) | -5.145 |
| CNc1nc(C(=O)NCc2cccnc2N(C)C)cs1 | -18.64 |
| COc1cccc(OCC2CCCN(C(C)=O)C2)c1 (stereo not drawn) | -1.082 |
| Cc1c(C(=O)NCCC(=O)N2CCCC2)oc2c(F)cccc12 | 5.296 |
| Cc1nc(C)n(CC2CCCCN2CCCO)n1 (stereo not drawn) | 0.7848 |
| COC(=O)C(C)(C)C(C)(C)NC(=O)Nc1nnc(-c2ccccn2)s1 | -11.99 |
| Cc1sc2nc(C(F)(F)F)nc(N3CCCN(C)CC3)c2c1C | 3.641 |
| CC(=O)N1CCOC2(CCCN(Cc3ccc(Cl)c(C(F)(F)F)c3)C2)C1 (stereo not drawn) | -8.143 |
| O=C(O)C(F)(F)F.c1ncn(Cc2cn3c(n2)CN(CC2CCCC2)CC3)n1 | -2.888 |
| c1ccc(-c2nc(CN3CCOC(Cn4cccn4)C3)co2)cc1 (stereo not drawn) | 93.62 |
| CCC(C)(NCC(=O)NC(=O)NC)c1nc(C)cs1 (stereo not drawn) | -8.328 |
| Cc1cc2c(cc1Cl)C=CC1(CCN(CC(=O)N3CCCC3)CC1)O2 | 122.5 |
| Cc1ccccc1SC1CCN(C(=O)[C@H]2[C@@H]3CNC[C@@H]32)CC1 | -39.6 |
| CSCCN(C)Cc1ccc(F)cc1C#N | -7.692 |
| O=C(NCCC1CCCCO1)c1cc(COc2cncc(Cl)c2)on1 (stereo not drawn) | -5.256 |

| Structure (SMILES) | Percent Effect [%] |
| --- | --- |
| c1cnn(CC2CN(Cc3noc(C4CC4)n3)CCO2)c1 (stereo not drawn) | -0.1842 |
| CC(C)C(=O)N1CCN(S(=O)(=O)C2CC2)CC2(CC(=O)N(C)C2)C1 (stereo not drawn) | -3.068 |
| CS(=O)(=O)N[C@@H]1CN(Cc2ccc3ccccc3c2)C[C@H]1O | 117 |
| O=C(c1ccc2sccc2c1)N1CCC(C(=O)O)(n2cccn2)CC1 | -6.348 |
| CC(C)CN1C(=O)C2(CCCC2)NC1c1c[nH]nc1-c1cccnc1 (stereo not drawn) | -9.401 |
| CSCC(=O)N1CCC2(CC1)c1ccccc1CC2O (stereo not drawn) | -1.136 |
| CC[C@@]1(O)CCN(C(=O)CCSCc2ccc(F)cc2)C[C@H]1O | 8.229 |
| Cc1cccc(CN2C[C@@H]3CN(C(=O)c4ccco4)C[C@@H]3C2=O)c1 | -8.497 |
| CN(C)C(=O)CN1CCC2(CC1)CC(=O)c1ccc3ccccc3c1O2 | 109.8 |
| Nc1nccnc1CC1CCCN(Cc2cccc3[nH]ccc23)C1 (stereo not drawn) | 126.9 |
| N#Cc1cnc2ccccc2c1N1CCC(C(=O)O)CC1 | 149.3 |
| CC(=O)Nc1nc(C2CCN(C(=O)c3ccncc3)CC2)cs1 | 108.8 |
| CCN1CCN(Cc2c(C3CCCC3)[nH]c3ncccc23)CC1 | 101.4 |
| CN(C)C(CNC(=O)c1nc(N2CCCC2)ncc1Cl)c1ccco1 (stereo not drawn) | 2.501 |
| Cc1nn2c(NCC(=O)NC3CC3)cc(-c3ccccc3)nc2c1C | 7.066 |
| CN(CCC(=O)N1CCCC(Cc2cccnc2)C1)Cc1cccnc1 (stereo not drawn) | 128.2 |
| CC(=O)c1cccc(OCCCC(=O)NCC2CCCN2C)c1 (stereo not drawn) | -10.21 |
| COCCN1CCN(CCS(=O)(=O)C(F)(F)F)CC1C (stereo not drawn) | 6.413 |
| CCN(CC)[C@@H]1CN(S(=O)(=O)c2cn(C)cn2)[C@@H]2CCCO[C@H]12 | -3.081 |
| CC(C)NC(=O)c1ccc2c(c1)C(c1nc[nH]n1)CN2C (stereo not drawn) | -2.409 |
| N[C@H]1CC[C@@H](Nc2nccc(CCC(F)(F)F)n2)CC1 | 2.361 |
| Cl.O=C(N1CCCC1)N1CCc2c(CNc3ncccn3)cncc2C1 | -8.095 |
| CCN1CCC(c2nnc(CN3CCCC3)n2C2CC2)CC1 | -1.245 |
| Cc1cc(NC(=O)N2CCC[C@@H]2CO)nn1-c1cccc(Cl)c1 | -10.34 |
| CC(C)c1nc(C2CCCN2C(=O)c2ccc3nncn3c2)no1 (stereo not drawn) | -6.434 |
